From the supplement of paper PMC11732987, “Enantioselective OTUD7B fragment discovery through chemoproteomics screening and high-throughput optimisation” (Communications Chemistry, 2025)

These targets were tested with OC1CN(Cc2sccc12)C(=O)CCl (assay: log2 ratio of Biotin-Ahx-Ub-VS probe labelling (compound/DMSO); higher = less target engagement, active = hit call of the paper (q ≤ 0.05, log2 ratio ≤ -1)). Details: compound concentration: 50uM; treatment time: 3 h.
Description: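 Round 2 competitive ABPP in HEK293T lysate. Purified HTC-D2B compounds were tested at 50 and 200 µM for 3 h, followed by Biotin-Ahx-Ub-VS enrichment and diaPASEF LC-MS/MS. Values are the average log2 ratio (compound/DMSO) from an unpaired t-test (n=3 treated, n=26 DMSO).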

Chain of UniProt P54252 (P54252 whole entry): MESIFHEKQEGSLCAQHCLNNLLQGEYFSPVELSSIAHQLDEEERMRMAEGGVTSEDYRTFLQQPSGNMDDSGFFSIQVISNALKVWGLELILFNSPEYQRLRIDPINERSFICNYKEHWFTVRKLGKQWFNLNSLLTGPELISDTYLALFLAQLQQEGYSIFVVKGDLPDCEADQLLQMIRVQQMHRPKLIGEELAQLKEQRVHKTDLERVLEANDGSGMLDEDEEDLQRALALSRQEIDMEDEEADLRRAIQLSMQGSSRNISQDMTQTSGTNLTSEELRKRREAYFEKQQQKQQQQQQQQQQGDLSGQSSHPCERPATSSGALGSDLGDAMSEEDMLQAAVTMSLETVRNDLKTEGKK
Chain of UniProt Q9P275 (Q9P275 whole entry): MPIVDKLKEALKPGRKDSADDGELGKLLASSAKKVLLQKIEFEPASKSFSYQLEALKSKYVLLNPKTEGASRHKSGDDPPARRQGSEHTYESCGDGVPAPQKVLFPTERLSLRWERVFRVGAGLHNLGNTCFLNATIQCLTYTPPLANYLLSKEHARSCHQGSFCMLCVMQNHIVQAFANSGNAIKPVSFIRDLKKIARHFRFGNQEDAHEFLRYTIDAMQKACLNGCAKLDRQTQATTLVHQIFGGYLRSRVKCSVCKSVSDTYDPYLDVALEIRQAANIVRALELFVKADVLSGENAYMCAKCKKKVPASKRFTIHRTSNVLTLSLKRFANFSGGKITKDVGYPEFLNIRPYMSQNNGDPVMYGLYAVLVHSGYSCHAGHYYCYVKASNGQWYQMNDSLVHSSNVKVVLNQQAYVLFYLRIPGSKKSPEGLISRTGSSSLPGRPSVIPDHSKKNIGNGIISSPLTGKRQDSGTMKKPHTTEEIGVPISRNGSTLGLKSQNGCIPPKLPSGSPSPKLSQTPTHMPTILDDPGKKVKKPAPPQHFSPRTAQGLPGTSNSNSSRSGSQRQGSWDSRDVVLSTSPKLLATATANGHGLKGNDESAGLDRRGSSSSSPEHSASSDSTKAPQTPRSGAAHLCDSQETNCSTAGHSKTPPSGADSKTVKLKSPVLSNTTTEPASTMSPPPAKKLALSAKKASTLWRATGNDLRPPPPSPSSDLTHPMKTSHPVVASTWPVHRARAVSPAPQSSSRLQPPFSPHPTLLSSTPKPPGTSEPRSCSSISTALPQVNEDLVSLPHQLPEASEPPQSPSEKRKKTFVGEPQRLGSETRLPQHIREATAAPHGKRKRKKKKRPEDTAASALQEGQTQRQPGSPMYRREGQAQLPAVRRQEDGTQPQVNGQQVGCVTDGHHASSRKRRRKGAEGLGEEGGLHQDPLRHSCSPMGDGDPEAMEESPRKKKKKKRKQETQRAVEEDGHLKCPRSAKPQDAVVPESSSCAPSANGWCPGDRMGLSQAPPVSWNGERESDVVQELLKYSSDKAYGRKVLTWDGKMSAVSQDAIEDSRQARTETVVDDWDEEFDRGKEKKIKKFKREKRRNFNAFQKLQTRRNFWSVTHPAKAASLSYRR
Chain of UniProt Q01804 (Q01804 whole entry): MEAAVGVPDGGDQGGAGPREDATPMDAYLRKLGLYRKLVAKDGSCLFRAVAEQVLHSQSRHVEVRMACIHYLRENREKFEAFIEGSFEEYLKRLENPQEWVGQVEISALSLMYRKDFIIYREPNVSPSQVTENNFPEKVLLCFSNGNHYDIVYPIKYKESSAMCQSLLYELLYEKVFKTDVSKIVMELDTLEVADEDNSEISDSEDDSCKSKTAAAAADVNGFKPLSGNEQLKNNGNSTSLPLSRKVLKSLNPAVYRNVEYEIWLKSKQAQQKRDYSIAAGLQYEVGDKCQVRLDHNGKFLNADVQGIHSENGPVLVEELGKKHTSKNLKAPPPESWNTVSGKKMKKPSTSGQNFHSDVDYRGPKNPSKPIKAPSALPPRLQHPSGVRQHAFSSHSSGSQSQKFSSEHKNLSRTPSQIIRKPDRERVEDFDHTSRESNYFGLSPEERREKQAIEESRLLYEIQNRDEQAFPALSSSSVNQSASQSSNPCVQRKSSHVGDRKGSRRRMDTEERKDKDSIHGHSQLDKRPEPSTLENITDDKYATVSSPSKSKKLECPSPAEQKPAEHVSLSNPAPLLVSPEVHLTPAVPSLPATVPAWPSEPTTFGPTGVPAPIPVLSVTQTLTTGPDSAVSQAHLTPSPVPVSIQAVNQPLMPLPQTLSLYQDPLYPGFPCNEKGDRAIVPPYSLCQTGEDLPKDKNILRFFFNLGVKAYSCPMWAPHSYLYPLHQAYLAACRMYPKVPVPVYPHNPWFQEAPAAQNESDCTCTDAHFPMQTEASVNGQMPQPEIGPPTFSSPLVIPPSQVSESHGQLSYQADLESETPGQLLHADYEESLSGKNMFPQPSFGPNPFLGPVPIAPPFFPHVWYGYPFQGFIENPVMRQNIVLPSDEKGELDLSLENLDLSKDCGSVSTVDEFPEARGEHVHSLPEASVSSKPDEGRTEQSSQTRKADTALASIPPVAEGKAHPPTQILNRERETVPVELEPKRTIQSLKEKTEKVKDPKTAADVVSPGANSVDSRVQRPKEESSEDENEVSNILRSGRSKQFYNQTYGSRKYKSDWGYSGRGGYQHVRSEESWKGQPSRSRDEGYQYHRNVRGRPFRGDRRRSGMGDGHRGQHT
Chain of UniProt Q9Y4E8 (Q9Y4E8 whole entry): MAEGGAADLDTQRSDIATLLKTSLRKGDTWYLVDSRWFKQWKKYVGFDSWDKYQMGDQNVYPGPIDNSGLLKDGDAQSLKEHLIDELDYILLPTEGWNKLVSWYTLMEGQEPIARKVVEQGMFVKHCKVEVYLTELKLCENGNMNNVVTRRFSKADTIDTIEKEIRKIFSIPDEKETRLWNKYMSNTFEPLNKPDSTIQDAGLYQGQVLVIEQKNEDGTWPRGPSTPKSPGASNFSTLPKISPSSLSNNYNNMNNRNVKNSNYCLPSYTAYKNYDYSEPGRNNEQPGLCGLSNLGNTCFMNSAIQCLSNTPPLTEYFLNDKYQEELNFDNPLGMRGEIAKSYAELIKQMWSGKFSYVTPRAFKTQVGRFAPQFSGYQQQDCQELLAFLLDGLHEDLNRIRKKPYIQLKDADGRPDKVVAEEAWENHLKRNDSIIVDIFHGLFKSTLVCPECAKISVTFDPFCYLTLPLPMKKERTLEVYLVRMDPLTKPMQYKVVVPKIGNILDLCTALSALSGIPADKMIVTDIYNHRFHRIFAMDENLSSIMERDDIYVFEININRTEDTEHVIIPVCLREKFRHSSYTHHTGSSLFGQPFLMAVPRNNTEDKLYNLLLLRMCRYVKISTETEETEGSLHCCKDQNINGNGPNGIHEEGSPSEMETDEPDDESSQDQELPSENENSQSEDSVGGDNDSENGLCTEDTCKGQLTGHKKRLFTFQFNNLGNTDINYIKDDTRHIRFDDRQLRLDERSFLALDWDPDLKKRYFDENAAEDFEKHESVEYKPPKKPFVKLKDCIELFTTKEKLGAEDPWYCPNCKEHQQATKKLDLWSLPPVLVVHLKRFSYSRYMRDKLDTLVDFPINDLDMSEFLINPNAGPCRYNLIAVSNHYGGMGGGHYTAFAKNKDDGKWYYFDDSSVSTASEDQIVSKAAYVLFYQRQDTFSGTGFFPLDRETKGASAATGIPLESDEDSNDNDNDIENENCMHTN
Chain of UniProt P15374 (P15374 whole entry): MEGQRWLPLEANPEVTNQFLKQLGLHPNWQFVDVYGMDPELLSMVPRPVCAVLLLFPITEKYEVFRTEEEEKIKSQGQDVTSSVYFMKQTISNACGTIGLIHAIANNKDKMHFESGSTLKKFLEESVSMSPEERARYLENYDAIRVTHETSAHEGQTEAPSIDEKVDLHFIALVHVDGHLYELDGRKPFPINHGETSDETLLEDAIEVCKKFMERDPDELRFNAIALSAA
Chain of UniProt Q9P2H5 (Q9P2H5 whole entry): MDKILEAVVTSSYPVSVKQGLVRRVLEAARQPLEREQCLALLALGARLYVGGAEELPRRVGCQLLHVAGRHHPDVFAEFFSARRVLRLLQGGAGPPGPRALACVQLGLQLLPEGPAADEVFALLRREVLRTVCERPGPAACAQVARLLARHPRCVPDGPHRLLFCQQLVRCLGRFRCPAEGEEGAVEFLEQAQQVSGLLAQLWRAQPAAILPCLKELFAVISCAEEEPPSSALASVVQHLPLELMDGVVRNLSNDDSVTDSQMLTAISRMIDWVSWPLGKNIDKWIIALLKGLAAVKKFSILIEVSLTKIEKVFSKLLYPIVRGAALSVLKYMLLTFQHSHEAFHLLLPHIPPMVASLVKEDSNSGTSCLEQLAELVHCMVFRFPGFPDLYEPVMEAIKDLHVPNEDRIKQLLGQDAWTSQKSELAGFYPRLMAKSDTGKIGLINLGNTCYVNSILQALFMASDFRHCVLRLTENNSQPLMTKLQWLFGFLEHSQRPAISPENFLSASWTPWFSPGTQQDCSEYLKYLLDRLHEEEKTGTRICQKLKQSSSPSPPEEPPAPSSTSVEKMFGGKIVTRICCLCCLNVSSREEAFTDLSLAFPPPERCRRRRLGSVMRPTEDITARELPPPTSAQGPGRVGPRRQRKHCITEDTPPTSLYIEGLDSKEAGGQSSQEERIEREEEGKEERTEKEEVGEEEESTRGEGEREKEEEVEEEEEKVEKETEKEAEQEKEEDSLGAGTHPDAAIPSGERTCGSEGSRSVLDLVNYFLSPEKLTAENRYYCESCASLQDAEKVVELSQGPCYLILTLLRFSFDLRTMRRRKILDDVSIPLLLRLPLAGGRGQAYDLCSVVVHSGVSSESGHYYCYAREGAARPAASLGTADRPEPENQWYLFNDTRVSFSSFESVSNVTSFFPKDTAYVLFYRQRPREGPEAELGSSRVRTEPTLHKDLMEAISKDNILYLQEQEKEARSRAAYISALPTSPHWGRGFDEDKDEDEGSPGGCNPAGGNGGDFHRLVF
Chain of UniProt P09936 (P09936 whole entry, looked up): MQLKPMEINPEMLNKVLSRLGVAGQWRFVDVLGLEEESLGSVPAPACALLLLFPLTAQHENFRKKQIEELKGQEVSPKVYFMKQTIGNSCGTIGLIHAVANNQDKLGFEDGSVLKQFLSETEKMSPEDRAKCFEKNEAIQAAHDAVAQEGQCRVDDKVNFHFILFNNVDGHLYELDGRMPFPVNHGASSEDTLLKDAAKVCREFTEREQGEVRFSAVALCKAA

Target	log2 ratio of Biotin-Ahx-Ub-VS probe labelling
ATXN3 (UniProt P54252)	-0.216 (inactive)
USP7 (UniProt Q93009)	-0.155 (inactive)
USP36 (UniProt Q9P275)	-0.243 (inactive)
UniProt Q9P2H5	-0.029 (inactive)
UniProt Q9UGI0	-0.451 (inactive)
USP25 (UniProt Q9UHP3)	0.472 (inactive)
UCHL1 (UniProt P09936)	-0.248 (inactive)
OTUD7B (UniProt Q6GQQ9)	-4.49 (active)
VCPIP1 (UniProt Q96JH7)	-0.309 (inactive)
UCHL3 (UniProt P15374)	-0.332 (inactive)
EIF3F (UniProt O00303)	-0.0817 (inactive)
PSMD7 (UniProt P51665)	-0.579 (inactive)
FAM105A (UniProt Q9NUU6)	-0.0183 (inactive)
USP16 (UniProt Q9Y5T5)	-0.903 (inactive)
OTUD4 (UniProt Q01804)	-0.695 (inactive)
USP28 (UniProt Q96RU2)	-0.0634 (inactive)
BAP1 (UniProt Q92560)	-0.416 (inactive)
EIF3H (UniProt O15372)	-0.189 (inactive)
USP15 (UniProt Q9Y4E8)	-0.214 (inactive)
USP54 (UniProt Q70EL1)	0.561 (inactive)

Same assay, conditions: compound concentration: 200uM; treatment time: 3 h

Target	log2 ratio of Biotin-Ahx-Ub-VS probe labelling
ATXN3 (UniProt P54252)	-0.0796 (inactive)
USP7 (UniProt Q93009)	-0.426 (inactive)
USP36 (UniProt Q9P275)	-0.0665 (inactive)
UniProt Q9P2H5	-0.0467 (inactive)
UniProt Q9UGI0	-1.5 (active)
USP25 (UniProt Q9UHP3)	0.301 (inactive)
UCHL1 (UniProt P09936)	-0.0486 (inactive)
OTUD7B (UniProt Q6GQQ9)	-5.43 (active)
VCPIP1 (UniProt Q96JH7)	-0.285 (inactive)
UCHL3 (UniProt P15374)	-0.337 (inactive)
EIF3F (UniProt O00303)	0.103 (inactive)
PSMD7 (UniProt P51665)	0.371 (inactive)
FAM105A (UniProt Q9NUU6)	0.114 (inactive)
USP16 (UniProt Q9Y5T5)	-0.0352 (inactive)
OTUD4 (UniProt Q01804)	-1.48 (active)
USP28 (UniProt Q96RU2)	-0.321 (inactive)
BAP1 (UniProt Q92560)	-0.818 (inactive)
EIF3H (UniProt O15372)	-0.0524 (inactive)
USP15 (UniProt Q9Y4E8)	-0.404 (inactive)
USP54 (UniProt Q70EL1)	-0.559 (inactive)
